From PubChem
In the library only some 0.84% were active in any assay of this set; here they are far more common.
NCOA1 inh: inhibits human SRC1 coactivator | HEK293 GAL4-SRC1 luciferase reporter, luminescence | Q15788 | 360,000 tested, 0.12% active | inhibition, % at 3.6 µM;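 active means inhibition above the campaign mean plus 3 SD, with each screening campaign given its own cutoff, cut at about 60% in these data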;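 further: 0% = DMSO treated cells and 100% = gossypol at 36 µM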
SRC3 inh: human NCOA3 inhibition; HEK293 GAL4-SRC3 luciferase reporter, luminescence; inhibition, % at 3.6 µM; 360,000 tested, 0.17% active; Q9Y6Q9;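 active means inhibition above a per-campaign cutoff, the mean of all compounds plus 3 SD, cut at about 60% in these data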;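 further: 0% = DMSO-treated cells and 100% = gossypol-treated cells at 36 µM; higher means less SRC3-driven luciferase light from the GAL4 reporter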
NR5A2 inv ag: inverse agonists of human LRH-1 (NR5A2); 360,000 tested, 0.13% active; inhibition, % at 3.6 µM; HEK293T StAR-luciferase reporter, LRH-1 transfected, 24 h;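 active means inhibition above the mean inhibition of all tested compounds plus 3 SD, cut at about 73% in these data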;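 further: 0% = DMSO wells and 100% = reporter-only cells lacking LRH-1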
NR2F2 inh: inhibitors of human COUP-TFII (NR2F2); 370,000 tested, 0.7% active; inhibition, % at 8.6 µM; P24468; HEK293T NGFI-A luciferase reporter, luminescence;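 active means inhibition above a per-plate cutoff, mean inhibition of test wells between control levels plus 3 SD, cut at about 38% in these data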;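 further: cells cotransfected with COUP-TFII expression vector driving the NGFI-A reporter; 0% = median of COUP-TF2 test wells and 100% = reporter-only cells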
SRC2 inh: human SRC2 (NCOA2) inhibition | 370,000 tested, 0.17% active | inhibition, % at 9 µM | HEK293 GAL4-SRC2 luciferase reporter, luminescence | Q15596;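 active means inhibition above the mean inhibition of all tested compounds plus 3 SD, set per campaign, cut at about 52% in these data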;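 further: 0% = DMSO treated cells and 100% = cells given Gossypol at 36 µM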
Gal4-VP16 ctr: counter-screen for COUP-TFII antagonists: inhibitors of VP16. HEK293 Gal4-VP16 luciferase reporter, luminescence. inhibition, % at 8.5 µM. 2,500 tested, 25% active. shares compounds with NR2F2 inh. AID 687007; in the data active means inhibition above about 13%
NR2F2 inh conf: COUP-TFII (NR2F2) inhibition, confirmation assay. shares compounds with NR2F2 inh. HEK293 NGFI-A luciferase reporter, luminescence. inhibition, % at 8.5 µM. 2,500 tested, 45% active. AID 687008;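 active means mean inhibition over three repeats above a set limit taken from the earlier primary screen, cut at about 38% in these data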;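 further: 100% = cells given the luciferase reporter alone without the COUP-TF2 vector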
Active calls of the source: *; i = inactive; nt = no result shown.

SMILES	NCOA1 inh	SRC3 inh	NR5A2 inv ag	NR2F2 inh	SRC2 inh	Gal4-VP16 ctr	NR2F2 inh conf
COc1ccc(Br)cc1S(=O)(=O)NNC(=O)c1c(C)nc2ccccn12	11	11	-7	4	-18	nt	nt
NS(=O)(=O)OCCCc1ccccc1	0	-12	12	-16	-17	nt	nt
Cc1ccc2c(c1)N(C)/C(=C/c1cccc[n+]1C)S2	26	30	44	57*	-12	0	42*
CNC(=O)CCc1nc(-c2ccc(C(C)(C)C)cc2)no1	-78	-69	-89	-14	2	nt	nt
Cc1c(C(C)C)c(=O)n(-c2ccc(S(=O)(=O)NC3CCCCC3)cc2)n1C	21	28	44	62*	7	-1	39*
CC(C)(C)OC(=O)NCCCCCNC(=O)c1[nH]cnc1C(=O)N[C@@H](CCCCNC(=O)OC(C)(C)C)C(=O)OC(C)(C)C	22	2	29	nt	nt	nt	nt
Cc1cc(NS(=O)(=O)c2ccc(NC(=O)CSc3nnc(-c4ccco4)n3-c3ccc(Cl)cc3)cc2)nc(C)n1	nt	nt	nt	-3	6	nt	nt
COc1ccc(C(=O)C2CCCN(Cc3cnc(N4CCOCC4)s3)C2)cc1F (centres undefined)	18	14	3	18	20	nt	nt
O=C(O)COc1ccccc1/C=N/NC(=O)CSc1nc2ccccc2s1	-5	13	4	15	1	nt	nt
CCOC(=O)c1ccc(NC(=O)c2ccc(CN3CCOCC3)cc2)cc1	11	32	25	50*	17	-4	38*
COc1cccc(-c2ccc(CC[C@H]3O[C@H]4CC[C@H](CO)O[C@H]4C[C@H]3NS(C)(=O)=O)cc2)c1	nt	nt	nt	-22	-12	nt	nt
CN(C)C(=O)COc1ccc2ccc(=O)oc2c1	10	-8	8	-10	-1	nt	nt
Cc1ccc(NC(=O)c2ccc(OCC3CCCO3)cc2)cc1 (centres undefined)	-144	-60	-136	-14	-28	nt	nt
NC(=O)c1sc2nc3c(c(-c4cccnc4)c2c1N)CCC3	10	19	-1	-2	-8	nt	nt
COc1ccc(-c2coc3c(C(=O)NCc4ccc(OC)c(OC)c4)cccc23)c(C)c1	28	18	62	79*	14	6	69*
COCCC(=O)N1CCc2ccc(NC(=O)c3ccc(C(F)(F)F)cc3)cc2C1	13	6	7	38*	-11	-20	0
O=C(Nc1ccc(S(=O)(=O)N2CCCC2)cc1)c1cccs1	-67	14	-10	0	0	nt	nt
Cc1ccc(-n2nc3c(=O)n(C(C)C(=O)NCCCc4ccccc4)nc(C)c3c2C)cc1 (centres undefined)	12	27	3	55*	24	-2	45*
O=C(Nc1ccc(S(=O)(=O)N2CCCCC2)cc1)c1ccc(CN2CCc3ccccc3C2)cc1	16	-3	60	70*	16	18*	80*
O=C(Cn1ccccc1=S)c1ccc(Cl)c(Cl)c1	-4	15	12	-3	13	nt	nt
COc1cc(NC(=O)c2ccnc(N)c2)cc(C(=O)Nc2cccc(C(F)(F)F)c2)c1	-8	-14	-23	9	-22	nt	nt
Cc1oc(-c2cc(F)ccc2F)nc1CN1CCN(c2ncnc3ccccc23)CC1	6	28	16	43*	22	1	23
CCc1ccc(OC)c(S(=O)(=O)Nc2ccc(Cc3ccncc3)cc2)c1	22	25	23	64*	23	4	36
COCCSc1nnc(-c2cccnc2)n1Cc1ccccc1	nt	nt	nt	-2	-8	nt	nt
CCCCC(=O)N(C)c1c(C)nc2ccc(C(=O)NCCOc3ccc(OC)cc3)cn12	16	0	7	-5	-16	nt	nt
SMILES	NCOA1 inh	SRC3 inh	NR5A2 inv ag	NR2F2 inh	SRC2 inh	Gal4-VP16 ctr	NR2F2 inh conf
COc1ccc(-c2cc(-c3nnc(SCC(=O)Nc4ccc(OCc5ccccc5)cc4)n3N)[nH]n2)cc1	nt	nt	nt	-31	4	nt	nt
Cc1cc2nc(C3CCCN(C(=S)Nc4ccccc4)C3)[nH]c2cc1C (centres undefined)	8	8	10	49*	21	-8	9
CCCCCCCCNS(=O)(=O)CC1NCc2cc(OC)ccc21 (centres undefined)	nt	nt	nt	17	6	nt	nt
O=C(CCS(=O)(=O)c1ccccc1)Nc1ccc(F)cc1Cl	nt	nt	nt	3	-1	nt	nt
COc1cc(C=Nc2c(C)cc(C)cc2C)ccc1OC(C)=O	2	3	13	50*	-6	7	6
Cn1c(CN2CCCCC2)nc2cc(NC(=O)c3ccc(Cl)cc3)ccc21	10	-2	29	62*	-17	-12	48*
O=C(c1ccc(F)c(F)c1)N1CCC(Oc2cccnc2)CC1	nt	nt	nt	4	15	nt	nt
COc1ccc(-n2c(-c3ccc(Cl)cc3)c[n+]3c2CCCCC3)cc1	2	12	10	29	24	nt	nt
COc1ccc(SCC(=O)c2cc(C)c(OC(=S)N(C)C)c(C)c2)cc1	-19	14	-18	9	20	nt	nt
CCCCCCN1C=CC(=C2C(=O)c3ccccc3C2=O)C=C1	-62	-1	-68	-24	-14	nt	nt
COc1ccccc1CNC(=O)C[C@H]1CC[C@H]2[C@H](COc3ccc(NS(=O)(=O)c4ccc(C)cc4)cc3C(=O)N2C)O1	nt	nt	nt	10	-7	nt	nt
O=C(Nc1ccncc1)c1ccc(Cl)c(S(=O)(=O)N2CCc3ccccc32)c1	27	28	40	73*	18	2	60*
Cc1cccc(NC(=O)c2ccc(C3SCC(=O)N3CCc3ccccc3)cc2)c1 (centres undefined)	10	6	-9	45*	28	4	12
CC(C)C(=O)OCCCN1CCC2(CCC(c3ccccc3)CC2)C1=O (centres undefined)	nt	nt	nt	-11	-21	nt	nt
CCc1ccc(S(=O)(=O)Nc2cc3c(cc2C)n(C)c(=O)n3C)cc1	-4	16	37	41*	10	11	26
FC(F)(F)c1cnc(N2CCCN(C(=S)Nc3ccccc3)CC2)c(Cl)c1	8	25	6	39*	-3	-7	25
CC(C)c1ccc(-n2c(-c3ccccc3)c[n+]3c2CCc2ccccc2-3)cc1	50	77*	81*	89*	40	28*	87*
COc1ccc(C(=O)Oc2cccc(Nc3ncnc4ccccc34)c2)cc1OC	-8	3	11	17	12	nt	nt
CCCC(=O)N1CCCC(c2cc(C(=O)Nc3ccccc3)no2)C1 (centres undefined)	28	30	29	44*	22	-67	34
N=C1C=CC(=C(c2ccc(N)cc2)c2ccc(N)cc2)C=C1	30	55	46	46*	-19	14*	63*
C=CC(=O)N1C/C(=C/c2ccc(F)cc2)C(=O)/C(=C\c2ccc(F)cc2)C1	i	-201	60	106*	96*	86*	104*
FC(F)(F)c1ccccc1Cn1ccc2ccc(-c3ccc4ccn(Cc5ccccc5C(F)(F)F)c4c3)cc21	nt	nt	nt	-14	-13	nt	nt
Cc1nc(-c2ccc(C(=O)Nc3cccc(F)c3)cc2)cs1	-8	-20	-28	56*	24	-104	0
Fc1ccc2[nH]c3c(N4CCc5ccccc5C4)ncnc3c2c1	19	32	17	74*	8	-8	70*
